# Screens deposited in PubChem BioAssay by National Center for Advancing Translational Sciences (NCATS).
# Lassa entry inh: blocks Lassa virus binding to or entry into cells | Lassa virus pseudotype entry inhibition, cell reporter | Potency, µM (series often up to 37.9 µM), for the others: at the highest dose activity change, negative = inhibition, actives largely listed as inhibitors | actives 1.2% (n = 300,000); calls by dose curve; tested in HEK293 cells; note: potency is the fitted concentration of half-maximal effect; % is set by controls: 0 for no effect and ±100 for the full control effect; nearly all actives have a fitted effect of over 50% in size
# VACV mCherry inh: inhibitors of vaccinia virus infection (mCherry reporter signal) | actives 0.63% (n = 310,000) | Potency, µM (series often up to 36.5 µM), for the others: at the highest dose activity change, negative = inhibition, actives largely listed as inhibitors | Vaccinia virus mCherry reporter infection, fluorescence; calls by dose curve; tested in A549 cells; note: potency is the fitted concentration of half-maximal effect; % is set by controls: 0 for no effect and ±100 for the full control effect; nearly all actives have a fitted effect of over 35% in size
# Cycloheximide cs: counter-screen hit for Shiga toxin inhibitors, cycloheximide | actives 12% (n = 300,000) | cell reporter, cycloheximide protein synthesis inhibition counterscreen | max response, % | AID 2314; in the data active = max response mostly above about 13%, no sharp cut-off; inactive = mostly below about 14%; note: read at 38.3 µM for the half of the compounds with a filed dose; 0% is about no effect
# Marburg entry inh: Marburg virus entry inhibition; actives 1.8% (n = 300,000); AID 540276; Potency, µM (series often up to 37.8 µM), for inactives: at the highest dose activity change, negative = inhibition, hits mostly inhibitors; Marburg virus pseudotyped entry inhibition, cell reporter; calls by dose curve; tested in HEK293 cells; note: potency is the fitted concentration of half-maximal effect; % is set by controls: 0 for no effect and ±100 for the full control effect
# Vaccinia Venus: inhibitors of vaccinia virus (Venus reporter). actives 0.46% (n = 330,000). Vaccinia virus Venus reporter expression, fluorescence. AID 720580. Potency, µM (top dose mostly 36.5 µM), without a hit: top-dose activity change, negative = inhibition, actives largely listed as inhibitors; calls by dose curve; tested in A549 cells; note: potency is the fitted concentration of half-maximal effect; % is set by controls: 0 for no effect and ±100 for the full control effect; nearly all actives have a fitted effect of over 30% in size
# Shiga toxin inh: Shiga toxin inhibition | Vero cells, Shiga toxin protein synthesis inhibition reporter | inhibition, % at 38.7 µM | actives 9.2% (n = 290,000); in the data active = inhibition mostly above about 28%, no sharp cut-off; inactive = mostly below about 43%; note: 0% is about no effect
# Numbers without * were called inactive; i = inactive; ? = inconclusive; . = no result given; + = active, no number; [ ] = another dose, or the depositor's remark. Shown is part of a subset that was picked to be rich in hits.
SMILES,Lassa entry inh,VACV mCherry inh,Cycloheximide cs,Marburg entry inh,Vaccinia Venus,Shiga toxin inh
COc1ccc2c(c1)[C@H]1[C@H](CO2)[C@H](c2ccccc2)[C@]2(C)C(=O)N(CC3CCCO3)CC(=O)N12 (stereo partly specified),.,i,.,.,-10.6%,.
CCOc1ccc(NC(=O)C/C(C)=N/NC(=O)c2cnccn2)cc1,.,.,22.4*,.,.,31.5*
COc1cc(OC)cc(C(=O)Nc2cccc3cccnc23)c1,-2.1%,-2.6%,-1.8,?,1.0%,-5.2
O=C1/C(=C/c2ccccc2)SC(=S)N1CC(=O)N1CCCCC1c1cccnc1 (stereo unspecified),.,.,-1.8,.,.,-20.5
C=CCc1ccc(OCC(O)CN2CCN(Cc3ccc(Cl)cc3)CC2)c(OC)c1 (stereo unspecified),?,?,-4.2,8.2µM*,?,-7.5
COc1ccccc1N(CC(=O)NC1CCCC1)S(=O)(=O)c1ccc(C)cc1,?,-10.4%,-6.3,-10.4%,-12.9%,-1.2
Cn1c(=NC(=O)C2CCCCC2)sc2cc([N+](=O)[O-])ccc21,?,-1.6%,42.0*,?,-8.8%,98.9*
CCC[C@@H]1[C@@H]2C(=O)N(c3ccccc3OC)C(=O)[C@H]2ON1c1ccccc1,.,.,.,1.9%,.,.
Cc1c(Cl)ccc2sc(NC(=O)C3CC3)nc12,.,i,17.7*,.,-19.4%,27.6*
CCCCCCN1C(=O)C(O)=C(C(C)=O)C1c1ccccc1[N+](=O)[O-] (stereo unspecified),-6.4%,-10.3%,3.1,18.5%[46.1 µM],-5.9%,23.2
CCOC(=O)c1cnc(Nc2nc3ccccc3o2)nc1CN1CCN(C)CC1,?,?,2.1,?,?,22.4
O=C(CSc1nc(=O)[nH]c2c1CCCC2)NCc1ccc(Cl)cc1,-2.3%[46.1 µM],-4.9%[7.34 µM],.,.,-7.9%[7.34 µM],.
O=C1c2ccccc2NC(c2ccccc2F)N1NS(=O)(=O)c1ccccc1 (stereo unspecified),-9.6%,-0.7%,1.0,-7.7%[46.1 µM],-17.7%,-2.4
Cc1cccc(C(=O)Oc2ccc(/C=N/NC(=O)c3ccccc3O)cc2)c1,15.4%,-29.8%,37.6*,?,-9.4%,+
O=C(N/N=C/c1cc(O)ccc1[N+](=O)[O-])c1ccc2c(c1)OCCO2,5.01µM*,-0.7%,14.8*,?,-6.8%,-15.2
COc1ccc2nc(NC(=O)C3CCN(C(=O)c4ccco4)CC3)sc2c1,-27.0%,i,36.2*,-17.0%[46.1 µM],-16.9%,144.1*
COc1ccc(-c2cn3ccc4ccccc4c3n2)cc1,?,2.7%,37.0*,-20.5%,13.5%,63.8*
COc1ccc(-c2ccc(NC(=O)c3ccco3)cc2)nn1,?,-16.4%,.,?,2.0%,.
Cc1c(/C=C/c2ccnc3ccccc23)ccc(N(C)C)c1C,.,-28.1%,.,.,-7.3%,.
CCOC(=O)c1ccc(N2C(=O)C(CC(=O)NC)N(CCc3ccc(OC)c(OC)c3)C2=S)cc1 (stereo unspecified),-0.9%[46.1 µM],i,10.7,?,-12.3%,-4.7
Cc1ccc(C)c(OC(=O)CSc2nnc(CNC(=O)c3ccccc3)o2)c1,-3.0%[46.1 µM],-4.7%,.,-11.4%[46.1 µM],-0.1%,.
CCN(CC)CCCN1C(=O)C(=O)/C(=C(/O)c2ccc(C)cc2)C1c1ccccn1 (stereo unspecified),-19.6%,-14.3%,-2.8,-6.2%,-5.8%,8.1
COC(=O)c1c(-c2cccc3ccccc23)csc1NC(=O)Cc1ccc(OC)c(OC)c1,11.2µM*,.,-2.5,?,?,-6.4
CC(/C=N/NC(=O)c1nn(C)c(C)c1Br)=C\c1ccccc1,?,0.8%,63.4*,-19.6%,0.1%,117.4*
CC(=O)Nc1ccc(C(=O)Nc2cc(C)on2)cc1,-16.1%,-11.6%,32.3*,5.8%,-2.3%,43.8*
SMILES,Lassa entry inh,VACV mCherry inh,Cycloheximide cs,Marburg entry inh,Vaccinia Venus,Shiga toxin inh
C/C(CC(=O)Nc1ccc(N(C)C)cc1)=N\NC(=O)c1ccc(Cl)cc1,.,.,27.5*,.,.,31.9
COc1cc(C(c2c(C)[nH][nH]c2=O)c2c(C)[nH][nH]c2=O)ccc1OCc1ccc([N+](=O)[O-])cc1,27.3%,.,24.9*,?,.,51.7
O=C(Nc1ccc2c(c1)OCO2)c1n[nH]c(=O)c2ccccc12,.,i[7.34 µM],17.8*,.,0.0%[7.34 µM],57.3*
COc1ccc(NC(=O)C2CCC(CNS(=O)(=O)c3csc(C(N)=O)c3)CC2)cc1 (stereo unspecified),8.2%[46.1 µM],-0.2%,.,.,-9.8%,.
Fc1ccc2c(Cl)c(-c3nnc(-c4cccs4)o3)sc2c1,-6.9%,.,35.4*,16.1%,.,77.9*
Oc1ccccc1/C=N/Nc1cccc2cccnc12,-39.8%,.,29.6*,?,.,101.0*
Cc1cc(NC(=O)c2cccs2)ncc1NC(=O)c1cccc(F)c1,1.8%,.,42.4*,-5.5%,.,65.6*
COc1ccc2nc(NC(=O)CSc3nc4ccccc4o3)sc2c1,-17.9%,.,40.1*,-19.8%,?,133.8*
O=C(Nc1nc2ccccc2n1CCN1CCOCC1)c1ccc(Cl)cc1,?,i,12.0*,?,-1.6%,49.6*
Cc1ccc(S(=O)(=O)n2nc(-n3c(C)ccc3C)c3c(F)cccc32)c2ccccc12,-20.2%[46.1 µM],-13.4%,-2.2,11.2µM*,20.0%,19.7
COc1ccc(C)cc1NCc1nnc2n1CCCCC2,3.9%[46.1 µM],8.3%,.,.,10.0%,.
O=C(Nc1ccc(Cl)cc1)c1ccc(S(=O)(=O)N2CCOCC2)cc1,-13.7%[46.1 µM],-8.5%,-9.0,?,-11.5%,23.2
Cn1cc(Cl)c(C(=O)NNC(=S)NC2CCCCC2)n1,?,-2.8%,23.0*,?,-5.8%,54.0*
CC(=O)Nc1cccc(NC(=O)C(=O)c2cn(CC(=O)N3CCCCC3)c3ccccc23)c1,?,-14.2%,45.1*,?,-2.6%,85.2*
CC(C)(C)c1ccccc1NC(=O)Nc1nc(C(N)Cc2ccc(F)cc2)cs1 (stereo unspecified),.,0.1%,.,.,-22.5%,.
CCC(=NCCc1ccccc1)c1c(O)[nH]c(=O)[nH]c1=O,0.3%,-11.1%,1.1,0.4%,-15.6%,-4.1
CC1=C(C(=O)Nc2cc(C(=O)N3CCN(c4cccc(C)c4C)CC3)ccc2C)SCCO1,.,-17.9%[7.34 µM],-7.8,.,-6.0%[7.34 µM],-6.1
Cc1ccsc1-c1nc(CN(C)C(C2CC2)C2CC2)c(C)o1,-8.0%[46.1 µM],-4.2%,-2.9,8.91µM*,-18.1%,-5.8
CC(NC(=O)CCc1nnc(-c2ccc(-c3ccccc3)cc2)o1)c1nccs1 (stereo unspecified),?,i,14.3*,?,-15.4%,36.3
CC(C)c1ccc(N2C(=O)CC(NNC(=O)c3ccccc3Cl)C2=O)cc1 (stereo unspecified),22.0%,i,-1.0,-28.7%[14.2 µM],1.0%,-17.7
O=C(NCc1cccs1)C1CC1,8.8%,-9.7%,13.5,23.0%[46.1 µM],-2.4%,13.5
Cc1cccc(NC(=S)NNC(=O)c2csc(C)c2)c1,?,-1.1%,24.0*,?,-15.6%,22.3*
CCc1ccccc1NC(=O)Cn1nnc(C(=O)NCc2cccc(OC)c2)c1N,0.4%[46.1 µM],-17.0%,12.5,.,-25.8%,-3.7
COc1ccc(S(=O)(=O)N2CCC(C(=O)N3CCc4ccccc4C3)CC2)cc1Cl,-7.2%,-18.8%,28.2*,4.1%,-17.7%,23.2
N/C(=N\OC(=O)c1ccc(Cl)c([N+](=O)[O-])c1)c1ccccn1,?,-18.8%,72.3*,3.16µM*,?,140.9*
Cc1nc(Nc2ccc3c(c2)OCCO3)c2c(C)c(C)sc2n1,-4.2%,-18.7%,20.0*,-4.5%[46.1 µM],-27.4%,45.2
COc1ccc(OC)c(NC(=O)Nc2nc(C(N)c3ccccc3Cl)cs2)c1 (stereo unspecified),.,5.4%,.,.,-29.6%,.
CCOc1ccc2[nH]c3c(NCCc4ccc(OC)c(OC)c4)ncnc3c2c1,?,?,1.2,?,-6.6%,7.3
O=C(NC(=S)Nc1ccc(F)c([N+](=O)[O-])c1)c1ccccc1F,?,?,23.2*,?,-26.0%,36.7*
COc1cc(C(=O)N2CCN(CCc3ccccn3)CC2)cc(OC)c1OC,?,-7.8%,.,?,-4.3%,.
